# Compounds with a hit are over-represented: about 2% of the library has one in this group of screens.
# S1P3 antagonist: blocks the human S1P3 receptor; inhibition, % at 4.98 µM; hit rate 0.27% among 170,000; CHO S1P3 NFAT-BLA reporter, FRET fluorescence, antagonist mode; Q99500;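 active means inhibition above the plate cutoff, the mean inhibition of test wells on that plate plus 3 SD, cut at about 28% in these data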;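 further: cells challenged with S1P at its EC80 of 0.8 µM; blue over green emission ratio from cleaved BLA substrate after 4 h stimulation; 0% = S1P-stimulated wells and 100% = unstimulated DMSO-only wells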
# EP2 modulator: modulates human prostaglandin E2 receptor EP2 signaling | AID 940 | induction, % at 25 µM | P43116 | EP2-expressing cells, cAMP HTRF FRET, PGE2 co-stimulation | hit rate 0.83% among 260,000;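 active means compounds whose cAMP rise, as percent of the full-agonist control response, exceeds 60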;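 further: rat C6 glioma line stably carrying human EP2 under a CMV promoter; the protocol text gives 20 µM as final concentration; 100% = response of wells given 1 µM PGE2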
# Target sequence (P43116 whole entry, looked up): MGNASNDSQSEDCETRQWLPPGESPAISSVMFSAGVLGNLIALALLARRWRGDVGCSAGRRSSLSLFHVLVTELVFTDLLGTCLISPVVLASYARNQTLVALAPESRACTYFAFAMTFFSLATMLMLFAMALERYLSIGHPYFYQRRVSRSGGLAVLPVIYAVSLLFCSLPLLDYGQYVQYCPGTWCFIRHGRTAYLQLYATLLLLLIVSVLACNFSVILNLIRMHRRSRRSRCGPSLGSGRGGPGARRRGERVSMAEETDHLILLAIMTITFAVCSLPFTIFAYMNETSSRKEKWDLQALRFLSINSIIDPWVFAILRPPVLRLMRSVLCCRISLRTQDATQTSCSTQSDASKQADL
# PGE2 EP2 inh: blocks the human prostaglandin E2 receptor EP2; P43116; C6 glioma cells expressing human EP2, cAMP TR-FRET; cells stimulated with saturating PGE2; inhibition, % at 25 µM; hit rate 0.52% among 260,000;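 active means percent inhibition above 40 after rounding to a whole number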;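 further: rat C6 glioma host cells with rolipram phosphodiesterase inhibitor present; the protocol text gives 20 µM as final concentration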
# S1P4 ag: agonists of human S1P4 receptor | O95977 | S1P4-expressing cell line, agonist reporter assay | activation, % at 4.98 µM | hit rate 0.35% among 220,000; in the data active means activation above about 11%;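 further: 0% = DMSO vehicle and 100% = reference agonist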
# S1P4 antagonist: blocks the human S1P4 receptor | AID 1510 | hit rate 0.26% among 220,000 | S1P4-expressing cells, antagonist mode, reporter read-out | inhibition, % at 4.98 µM | O95977; in the data active means inhibition above about 29%;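 further: 0% = wells stimulated with agonist and 100% = vehicle wells without agonist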
# Numbers without * were called inactive; . = no result shown; ! = not active in a repeat.
SMILES,S1P3 antagonist,EP2 modulator,PGE2 EP2 inh,S1P4 ag,S1P4 antagonist
Cc1noc(C)c1CCC(=O)N1CCCC(C(=O)c2ccccc2F)C1 (centres undefined),.,-19.4,6.9,.,.
OC(CN1C2=NCCCN2c2ccccc21)c1ccc(Cl)cc1 (centres undefined),82.5*,4.7,14.9,1.4,6.1
N=C(N)c1ccc(N=Nc2c(O)ccc3c2[nH]c2ccccc23)cc1,.,-23.1,50.6*,.,.
O=S(=O)(c1ccccc1C(F)(F)F)N1CCCC(c2nc(-c3cccs3)no2)C1 (centres undefined),.,3.9,4.5,.,.
O=C(c1ccc(NC(=O)C23CC4CC(CC(C4)C2)C3)cc1)N1CCCCC1,.,-45.1,11.0,.,.
Cc1ccnc(NC(=O)CCC(=O)N(CC(=O)NC2CCCCC2)Cc2cccs2)c1,-12.7,-20.1,12.3,-2.0,7.8
NC(=O)c1nc(-c2ccncc2)nc2c1[nH]c(=O)n2Cc1ccccc1,.,-17.1,10.4,.,.
CN(C)c1ccc(-c2n[nH]c(=S)n2-c2ccccc2)cc1,-20.8,29.4,14.0,0.9,1.0
Cc1ccc(C)c2[nH]c(=O)c(C(c3nnnn3C3CCCC3)N3CCc4ccccc43)cc12 (centres undefined),.,101.2*,10.2,.,.
COC(=O)CN1C(=O)C(O)=C(C(C)=O)C1c1cccc(OC)c1 (centres undefined),.,4.1,10.0,.,.
N#CCCS(=O)(=O)c1nnnn1-c1ccccc1,21.0,.,16.0,-6.7,38.4*
c1ccc2c(c1)C(=Nc1ccc(N=C3c4ccccc4-c4ccccc43)cc1)c1ccccc1-2,.,-8.1,44.5*,.,.
S=C1NCN2CCN(CC2)CNC(=S)C(=S)NCN2CCN(CC2)CNC1=S,.,-3.6,48.2*,.,.
CCOc1nc(C)ccc1-c1noc(-c2ccc(C)cc2)n1,.,0.6,6.3,.,.
CCc1cccc(C)c1NC(=O)CSc1nnc(-c2ccco2)n1C,.,-0.1,10.9,.,.
Nc1nc(SCC(=O)C2CCC(Br)CC2)c2[nH]cnc2n1 (centres undefined),.,-32.7,48.9*,.,.
CCOC(=O)c1sc(N2C(=O)C(=O)/C(=C(\O)c3ccc(OC)cc3C)C2c2cccnc2)nc1C (centres undefined),.,3.5,54.5*,.,.
COc1cc(C(=O)Nc2nc(-c3cccs3)cs2)cc(OC)c1OC,-23.1,-29.5,87.5*,1.2,-15.4
COCCCNC(=O)c1cc2c(=O)n3cc(C)ccc3nc2n(C(C)C)c1=N,.,-25.7,6.2,.,.
O=C(Oc1cccc2cccnc12)c1ccc2c(c1)OCCO2,60.8*,13.9,7.8,0.3,-20.0
Cc1ccnc(NS(=O)(=O)c2ccc(NC(=O)/C=C/c3cccs3)cc2)n1,-22.1,-1.8,5.3,-0.9,0.1
CCCOC(=O)Cc1n[nH]c(=O)[nH]c1=O,7.9,-1.3,10.1,-0.2,24.6
CCn1c(=O)c2cc(C(=O)N3CCCC3)sc2c2ccccc21,57.3*,8.2,7.6,-1.4,-4.1
CCCN1C[C@H](NC(=O)c2cc(C)no2)[C@@H](c2ccc(OC)cc2)C1,.,-34.0,2.2,.,.
CC(C)N(C(=O)c1ccccc1-c1ccccc1)C(C)C,.,62.7*,18.1,0.1,2.4
SMILES,S1P3 antagonist,EP2 modulator,PGE2 EP2 inh,S1P4 ag,S1P4 antagonist
CN(C)CCCN1c2ccccc2Sc2cnccc21,.,-15.5,44.9*,.,.
COc1cccc(OCC(=O)NNC(=O)Cc2cccs2)c1,-11.2,-41.1,6.6,2.9,-26.2
c1ccc(-n2nnnc2Cc2nnnn2-c2ccccc2)cc1,-14.9,-12.0,0.7,-0.8,-20.4
Nc1cc2nc3ccccc3oc-2cc1=O,-1.3,-40.0,42.0*,-0.8,-2.1
Cn1cnc([N+](=O)[O-])c1Sc1nc(N)nc2c1ncn2Cc1ccccc1,.,7.3,53.2*,.,.
O=C(Cn1nnc2ccccc2c1=O)N1CCOCC1,-18.5,25.9,2.4,1.2,0.8
Cc1ccc2cc(CN(Cc3ccccc3)Cc3nnnn3C3CCCC3)c(=O)[nH]c2c1,16.6,61.5*,5.7,0.8,-1.7
COC1=CC(=O)C(O)=C/C1=C\C=C\c1ccccc1,.,-31.9,111.5*,.,.
CC(C)C(=O)NC(c1ccccc1)c1cc([N+](=O)[O-])c2cccnc2c1O (centres undefined),2.8,27.6,9.5,0.0,14.6
CCNC(=S)/N=C(/Nc1ccccc1)Nc1nc(C)cc(C)n1,8.1,69.8*,7.1,0.2,15.6
O=S(=O)(Nc1nccs1)c1cc(Cl)ccc1Cl,-14.1,61.3*,9.6,0.0,6.5
CCC(C)NC(=O)CS(=O)(=O)Cc1nc(-c2cccc(OC)c2)oc1C (centres undefined),85.4*,-1.5,11.5,1.4,-7.6
CCn1c(=O)c(C(=O)CN2CCOCC2)c(N)n(Cc2ccccc2)c1=O,77.2*,16.4,3.5,-1.2,11.1
COc1ccc(-c2oc3ncnc(NCCCN4CCOCC4)c3c2-c2ccc(OC)cc2)cc1,-13.7,60.9*,6.2,1.9,-5.3
CCc1cc(C(=O)OC)c(NC(=O)C2CC(=O)NN2Cc2ccccc2)s1 (centres undefined),.,63.3*,7.3,-0.1,-10.3
O=C1c2ccccc2[C@@H]([C@H]2c3ccccc3C(=O)c3cc(Br)ccc32)c2ccc(Br)cc21,.,4.3,53.9*,.,.
Cc1ccc(C)c(N2CCN(Cc3nnnn3C3CCCCC3)CC2)c1,-19.7,61.3*!,9.0,1.2,-17.8
O=C(/C=C/c1ccc(Cl)cc1)c1cccnc1,.,9.0,25.3,-0.3,19.8
COc1ccc2[nH]c(=O)c(C(c3nnnn3CC3CCCO3)N3CCCc4ccccc43)cc2c1 (centres undefined),.,16.9,6.2,.,.
Cc1ccc(/C=C\c2nc(O)c([N+](=O)[O-])c(=O)[nH]2)s1,.,0.9,12.8,.,.
CCN(CC)CCNC(=O)c1[nH]c2ccc(OCc3ccccc3)cc2c1C,2.0,-95.8,8.9,0.3,6.0
O=C(O)c1ccc(-c2nc3scc(-c4ccccc4)c3c(=O)[nH]2)cc1,-8.1,-7.0,40.7*,1.2,-2.0
FC(F)(F)c1cc(CCN2C(=S)NC[C@@H]2c2ccccc2)cc(C(F)(F)F)c1,.,17.1,8.8,.,.
CCS(=O)(=O)N1CCC(C(=O)NCCN2CCOCC2)CC1,-26.4,16.4,2.3,0.7,6.0
O=C(O)CSc1ncnc2sc3c(c12)CCC3,.,15.9,8.4,0.0,-28.0
SMILES,S1P3 antagonist,EP2 modulator,PGE2 EP2 inh,S1P4 ag,S1P4 antagonist
O=C(Nn1cnnc1)c1ccccc1CCc1ccccc1,63.7*,35.2,14.1,-0.6,-7.8
O=C(COc1ccc(S(=O)(=O)N2CCCC2)cc1)Nc1ccccc1,.,-26.6,5.2,.,.
Cc1ccc2nc(N3C(=O)C(O)=C(C(=O)c4ccc(C)o4)C3c3ccc(O)cc3)sc2c1 (centres undefined),.,-7.7,49.4*,.,.
COc1ccc(C(=O)CCN2CCCCCC2)cc1,.,2.3,6.8,0.2,-11.6
O=c1c2cn[nH]c2nc(SCc2cc(=O)n3cc(Br)ccc3n2)n1-c1ccc(Br)cc1,-34.6,19.7,16.2,-1.4,-5.2
CCC(=O)c1cn(CC(=O)NC2CCCCC2)c2ccccc12,.,3.9,15.3,.,.
CCSc1nc2c(c(=O)n(C)c(=O)n2C)n1Cc1ccc(Cl)cc1,1.8,.,7.2,-1.4,1.4
